The record followed here is PubChem BioAssay (NCI).

Holding throughout (assay): NCI-60 one-dose screen, 48 h (100 = growth as untreated, 0 = no growth, -100 = all killed)
Holding throughout (conditions): 10 µM

In assay [1] the test system is SN12C renal.
The test system of assay [2] is UO-31 renal.
The test system of assay [3] is TK-10 renal.
For assay [4], the system named is ACHN renal.
Assay [5] has as its system CAKI-1 renal.
Assay [6] relates to A498 renal.
Assay [7] relates to CCRF-CEM leukemia.
Assay [8] concerns MOLT-4 leukemia.
Assay [9] concerns SR leukemia.

About 83,000 compounds went through this panel and 20% of them were active in at least one assay; those are over-represented in the sample as a whole.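 Method: cells in 96-well plates; compound added at one concentration; 48 h incubation; percent growth measured; values under 10 scored active.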 Unmarked numbers belong to inactive results. Activity calls are given as the source filed them.

As for `CCC(=O)N1C/C(=C/c2ccc(OC)cc2)C(=O)/C(=C/c2ccc(OC)cc2)C1`, the growth in [1] is 27.4%; in assay [2] it was -7.25% (active); in assay [3] it was 70.3%; in assay [4], 28.4%; in assay [5], 13.1%; in assay [6], 83.5%. For the same compound, the growth in [7] was -5.27% (active); in assay [8] it was 11%; in [9], -11% (active).

`COc1cc(/C=C\c2cc(OC)c(OC)c(OC)c2)cc(NS(=O)(=O)c2ccc(Cl)cc2)c1OC`: the growth is 27.2% in assay [1]; 35.9% in assay [2]; 55.2% in [3]; 39% in assay [4]; 37.1% in assay [5]; -5.88% (active) in assay [6]. Besides, the results for the growth in [7] and in assay [9] were 14.6% and 14.4%, respectively.

For the compound `O=C(c1cccs1)c1ccccc1Cc1ccccc1`, the growth is 96.4% in assay [1]; 80.3% in [2]; 94.5% in assay [3]; 100% in assay [4]; 89.6% in assay [5]; 58.4% in assay [6]. In addition, the growth in assay [7] was 93.7%; in [9], 93.1%.

For `COc1cc(/C=C/C(=O)c2ccc(Cl)cc2)ccc1OS(=O)(=O)c1ccc(C)cc1`, the growth in assay [1] was 86.6%; in [2], 74.2%; in assay [3] it was 116%; in [4], 94.3%; in assay [5] it was 82.5%; in assay [6], 86.3%. The growth in assay [7] is 12.9%; in [8], -2.36% (active); in [9], -13.8% (active).

Regarding `O=C1/C(=C\c2ccc(F)cc2)CN(C(=O)c2ccc([N+](=O)[O-])cc2)C/C1=C\c1ccc(F)cc1`, the growth in assay [1] was 46.9%; in [2], 24.3%; in assay [3] it was 87.3%; in [4] it was 44.3%; in assay [5], 39.4%; in assay [6], 52%. Besides, the growth is 7.75% (active) in [7], 27.2% in assay [8] and -19.3% (active) in [9].

Take `COc1ccc(Nc2ccnc(NCCNc3ccnc4cc(Cl)ccc34)n2)cc1`: the growth in assay [1] is 57.7%; in assay [2] it was 44.8%; in assay [3], 71.6%; in [5] it was 60.6%; in assay [6], 37.3%; in [7], 42.1%. In addition, in assay [8], the growth is 18%.

On to `Clc1ccc(Nc2ccnc(NCCCNc3ccnc4cc(Cl)ccc34)n2)cc1`, for which the growth in [1] is -51.6% (active); in assay [2], -46.2% (active); in assay [3], -82.9% (active); in assay [4], -93.9% (active); in assay [5] it was -71.5% (active); in assay [6] it was -4.52% (active). Besides, the figures for the growth in [8] and in assay [9] were -31.5% (active) and -55.5% (active), respectively.

For `CS(=O)(=O)Nc1ccc(Nc2c3ccccc3nc3cc(N)ccc23)cc1`, the growth is 5.31% (active) in assay [1]; 28.6% in [2]; 62.3% in assay [3]; 24.9% in assay [4]; 19.9% in assay [5]; 57.1% in assay [6]. The growth in assay [9] was 8.53% (active).

Regarding `O=C1/C(=C\c2ccc(Cl)cc2)CN(C(=S)Nc2ccccc2)C/C1=C\c1ccc(Cl)cc1`, the growth was -52% (active) in assay [1]; -95% (active) in assay [2]; -60.5% (active) in assay [3]; -86.8% (active) in assay [4]; -17.6% (active) in assay [5]; -2.03% (active) in assay [7]. In addition, the growth is 5.1% (active) in [8] and -15.1% (active) in assay [9].

On to `CC/C(=C(/c1ccc(OCCN(C)C)cc1)c1ccc(OC(=O)CCCCCCCCC(=O)c2c(C)[nH]c(/C=C3\N=C(c4ccc[nH]4)C=C3OC)c2C)cc1)c1ccccc1`, for which the growth in assay [1] was 74.7%; in [2] it was 62.2%; in assay [3] it was 98%; in [4], 87.6%; in assay [5], 47.1%; in [7] it was 23.5%. The growth in assay [8] was 36.2%; in [9] it was 47.8%.

With `COc1ccc(/C=C2/CN(C(=O)c3ccccc3F)C/C(=C\c3ccc(OC)cc3)C2=O)cc1`, the growth in [1] was 65.7%; in [2], 46.1%; in assay [3], 130%; in assay [5], 67.6%; in assay [6], 122%; in assay [7] it was 4.22% (active). In addition, the growth in assay [8] was 23.5%; in assay [9] it was -23.2% (active).

As to `CN(Cc1ccccc1)Cc1ccc([N+](=O)[O-])cc1I`, the growth in assay [1] was 99.9%; in assay [2], 88.4%; in [3], 106%; in [4], 101%; in [5], 93%; in assay [6] it was 81.4%. Moreover, the growth in [8] was 91.1%; in [9], 67.2%.

With `CC(C)(C)c1cc(Br)cc(C(C)(C)C)c1O`, the growth in [1] is 96.5%; in assay [2], 86.6%; in assay [3], 113%; in assay [4] it was 106%; in assay [5], 89.5%; in [6] it was 120%. Also, the growth was 96% in assay [8] and 92.3% in assay [9].

As for `Cc1cc(Nc2ccc(Cl)cc2)nc(NCCCNc2ccnc3cc(Cl)ccc23)n1`, the growth was -75.9% (active) in assay [1]; -40.1% (active) in assay [2]; -74.7% (active) in [3]; -36.3% (active) in assay [5]; 12.7% in [6]; -22.7% (active) in [7]. Also, the growth in [8] is -47.7% (active).

Turning to `CCCC#CCN(CC)CC`, the growth in [1] is 95.8%; in assay [2] it was 83.5%; in assay [3], 99.2%; in assay [4], 106%; in assay [5], 88.2%; in assay [6], 105%. In addition, the growth was 109% in assay [8] and 101% in assay [9].

On to `C#Cc1ccc(-n2c(/C=C/c3ccc(O)c(OC)c3)nc3ncccc3c2=O)cc1`, for which the growth is 98.4% in assay [1]; 73.9% in [2]; 139% in assay [3]; 96% in assay [5]; 94% in [6]; 91.4% in assay [7]. In addition, the growth in assay [8] was 86.1%; in assay [9], 80.9%.

With `c1ccc(CO[C@H]2CO[C@H]3[C@@H]2OC[C@H]3OCc2ccccc2)cc1`, the growth in [1] was 102%; in assay [2] it was 72.1%; in assay [3], 101%; in assay [4] it was 101%; in assay [6], 110%; in assay [7], 99.2%. Besides, the growth in assay [8] is 95.2%; in assay [9] it was 94.6%.
